Measured values reported in PMC4336329 (PLoS ONE, 2015).
The campaign covered roughly 310,000 compounds. About 14,000 (4.5%) showed an effect of 50% or more. Effects have a minus sign here. The full list was thinned out, with strong results kept by preference.

molecular target: human ether-à-go-go-related gene (hERG) potassium channel (human, UniProt Q12809); assay: primary screen, population patch clamp on CHO cells stably expressing hERG; higher = less effect of the substance
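Further: peak tail current of the secondary pulse compared with the same well before compound.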

human ether-à-go-go-related gene (hERG) potassium channel, sequence (Q12809 whole entry, looked up): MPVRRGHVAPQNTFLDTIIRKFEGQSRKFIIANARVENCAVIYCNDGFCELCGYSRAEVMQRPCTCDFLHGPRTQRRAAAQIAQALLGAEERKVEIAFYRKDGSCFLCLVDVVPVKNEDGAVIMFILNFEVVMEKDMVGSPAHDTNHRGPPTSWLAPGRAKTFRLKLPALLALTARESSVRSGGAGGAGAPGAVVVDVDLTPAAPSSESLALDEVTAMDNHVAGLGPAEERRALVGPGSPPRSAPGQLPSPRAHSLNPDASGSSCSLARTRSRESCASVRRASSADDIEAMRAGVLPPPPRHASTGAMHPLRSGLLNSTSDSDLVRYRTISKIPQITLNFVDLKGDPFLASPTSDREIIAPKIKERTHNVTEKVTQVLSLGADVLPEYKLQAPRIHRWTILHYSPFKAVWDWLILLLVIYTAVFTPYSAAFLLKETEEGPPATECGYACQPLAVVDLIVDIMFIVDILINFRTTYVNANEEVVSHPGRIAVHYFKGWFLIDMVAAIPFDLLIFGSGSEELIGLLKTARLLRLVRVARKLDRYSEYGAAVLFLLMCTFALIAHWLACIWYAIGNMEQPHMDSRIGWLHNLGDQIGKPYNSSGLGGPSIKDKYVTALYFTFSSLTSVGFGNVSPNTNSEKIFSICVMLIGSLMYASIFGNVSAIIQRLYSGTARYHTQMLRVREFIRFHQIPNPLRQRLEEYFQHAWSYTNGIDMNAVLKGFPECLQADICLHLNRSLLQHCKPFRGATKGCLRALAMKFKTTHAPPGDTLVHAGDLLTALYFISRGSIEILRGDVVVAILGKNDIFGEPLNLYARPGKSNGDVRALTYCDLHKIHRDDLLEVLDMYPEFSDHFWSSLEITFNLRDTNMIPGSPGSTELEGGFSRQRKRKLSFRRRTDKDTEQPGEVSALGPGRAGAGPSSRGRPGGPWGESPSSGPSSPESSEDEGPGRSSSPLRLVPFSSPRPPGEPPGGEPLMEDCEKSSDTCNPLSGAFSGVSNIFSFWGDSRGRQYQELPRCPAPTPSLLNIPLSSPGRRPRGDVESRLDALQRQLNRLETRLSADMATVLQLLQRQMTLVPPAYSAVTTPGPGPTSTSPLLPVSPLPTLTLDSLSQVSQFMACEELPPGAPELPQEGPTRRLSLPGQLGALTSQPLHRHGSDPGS

Compared with `CCOC(=O)c1cnn(-c2sc(C(=O)OCC)c(C)c2C(=O)OCC)c1N`, `CCOC(=O)CN(C(=O)c1ccccc1[N+](=O)[O-])C(C)(C)C` is lower in “hERG current change (%, negative = inhibition) at 10uM” value: 16.4% for the first, 9.73% for the second.

First: O=C(NC1CCCCC1)c1ccc2snnc2c1
Second: CS(=O)(=O)N(CC(=O)NC1CCCCCC1)Cc1ccccc1
The “hERG current change (%, negative = inhibition) at 10uM” value of the first is higher: 12.8% for the first, -1.26% for the second.

Going from `NS(=O)(=O)c1ccc(CCNC(=O)CCCCCn2c(=S)[nH]c3ccc(Br)cc3c2=O)cc1` to `COc1ccc(C(OCC(O)CNCCc2ccc(S(N)(=O)=O)cc2)c2ccc(OC)cc2)cc1` (centres unmarked), the “hERG current change (%, negative = inhibition) at 10uM” value falls from 9.32% to -43.2%.

Compared with `O=C(O)c1ccc(-n2nnnc2SCc2cccc(Br)c2)cc1`, `CCn1c(SCC(=O)c2ccc3ccccc3c2)nnc1-c1cccs1` is lower in “hERG current change (%, negative = inhibition) at 10uM” value: 13.2% for the first, -8.29% for the second.

Compared with `COc1ccc(/C=C/C(=O)NC(=S)Nc2ccc(N3CCN(C(C)=O)CC3)cc2)cc1`, `COc1ccc(C(=O)N2CCC(CCC(=O)Nc3cccc(C)c3)CC2)cc1` is lower in “hERG current change (%, negative = inhibition) at 10uM” value: 12.2% for the first, -68.3% for the second.

Compared with `COC(=O)C1=C(c2cccc(OCc3ccccc3)c2)C[C@@H]2CC[C@H]1N2C(=O)NNCc1ccccc1`, `CC(NCC(O)COc1ccc2ccccc2c1)c1ccccc1.O=C(O)C(=O)O` (centres unmarked) is lower in “hERG current change (%, negative = inhibition) at 10uM” value: 10.8% for the first, -44% for the second.

First: CC1CC(C)CN(C(=O)Cn2cc(C=O)c3ccccc32)C1 (centres unmarked)
Second: O=C(N/C(=C\c1ccccc1)C(=O)N1CCOCC1)c1ccc(Br)o1
The “hERG current change (%, negative = inhibition) at 10uM” value of the first is lower: -4.11% for the first, 3.18% for the second.

Going from `Cc1nn(C)c(C(=O)NNC(=S)NCc2ccco2)c1Cl` to `COc1cc(C(=O)NC(=S)NCc2ccco2)cc(OC)c1OC`, the “hERG current change (%, negative = inhibition) at 10uM” value falls from 7.69% to 1.74%.

First: O=c1cc2c(nn1Cc1ccc(F)cc1)-c1ccccc1CC2
Second: O=c1cc2c(nn1Cc1ccc(Cl)cc1)-c1ccccc1CC2
The “hERG current change (%, negative = inhibition) at 10uM” value of the first is lower: -61.3% for the first, -13.6% for the second.

Compared with `O=c1cc2c(nn1Cc1ccccc1)-c1ccccc1CC2`, `CCOC(=O)C1(Cc2ccccc2)CCN(Cc2cc(=O)c3ccccc3[nH]2)CC1` is higher in “hERG current change (%, negative = inhibition) at 10uM” value: -17.6% for the first, 13.5% for the second.

Compared with `C#Cc1ccc([C@H]2C=C(C(=O)O)O[C@@H](OCc3ccc(CO)cc3)C2)cc1`, `O=C(O)CN1C(=O)/C(=C\c2ccccc2OCc2ccc(Cl)cc2)SC1=S` is higher in “hERG current change (%, negative = inhibition) at 10uM” value: 9.26% for the first, 15.3% for the second.

Going from `Clc1ccccc1OCCCCn1ccnc1` to `CCOc1ccc(Cl)cc1CNCCc1ccccc1F.Cl`, the “hERG current change (%, negative = inhibition) at 10uM” value falls from -2.93% to -59.8%.

Compared with `Cc1ccc(C2C(C(=O)c3cc4ccccc4o3)=C(O)C(=O)N2c2cc(C)on2)cc1` (centres unmarked), `Cc1cc(NC(=O)CN2C(=O)CC(c3ccco3)Sc3ccccc32)no1` (centres unmarked) is lower in “hERG current change (%, negative = inhibition) at 10uM” value: 19.3% for the first, -61.8% for the second.

First: CCOc1ccc2nc(SCC(=O)Nc3ccc4[nH]c(=O)[nH]c4c3)[nH]c2c1
Second: CCOC(=O)C1(Cc2ccccc2)CCN(Cc2ccc3cc(NC(C)=O)ccc3n2)CC1
The “hERG current change (%, negative = inhibition) at 10uM” value of the first is higher: 27% for the first, -68.7% for the second.

Compared with `Cc1ccc2nc(COc3ccc(Cl)cc3)cc(=O)n2c1`, `Cc1ccc2nc(COc3ccc(N(C)S(=O)(=O)c4ccccc4)cc3)cc(=O)n2c1` is lower in “hERG current change (%, negative = inhibition) at 10uM” value: 15% for the first, -56% for the second.

Going from `COc1cccc(COc2ccc(N(C)S(=O)(=O)c3ccccc3)cc2)c1` to `COc1cccc(OCC(O)CNC(C)c2ccccc2)c1.Cl` (centres unmarked), the “hERG current change (%, negative = inhibition) at 10uM” value falls from 3.08% to 2.14%.

Compared with `O=C(/C(Cl)=C/Nc1ccc(Br)cn1)C(F)(F)F`, `Cc1noc(C)c1COc1ccc(C(=O)O)cc1` is higher in “hERG current change (%, negative = inhibition) at 10uM” value: 12.7% for the first, 17.1% for the second.

Going from `O=C(CN1C(=O)CC(c2ccco2)Sc2ccccc21)Nc1ccccc1F` (centres unmarked) to `O=C(CN1C(=O)CC(c2ccco2)Sc2ccccc21)Nc1ccc2c(c1)OCCO2` (centres unmarked), the “hERG current change (%, negative = inhibition) at 10uM” value rises from -39.3% to -6.73%.

First: Oc1cccc(C=NCc2ccccc2)c1
Second: Cc1cccc(C)c1OCC(O)CNC(C)c1ccccc1.Cl (centres unmarked)
The “hERG current change (%, negative = inhibition) at 10uM” value of the first is higher: 8.22% for the first, -13.7% for the second.

First: O=C(c1ccc(Cl)cc1)N1CCN(C(=O)C2CCCCC2)CC1
Second: NC(=O)C1CCCN(Cc2ccc(Cl)cc2)C1 (centres unmarked)
The “hERG current change (%, negative = inhibition) at 10uM” value of the first is lower: -2.89% for the first, 0.421% for the second.

First: Cc1cc(C)n(-c2nc(C)nc(N)n2)n1
Second: Cc1nc2cc(C)c(C)cc2s1
The “hERG current change (%, negative = inhibition) at 10uM” value of the first is lower: 10.3% for the first, 15.7% for the second.

First: CC(C)Oc1cccc(C(=O)C2CCCN(Cc3ccc(Oc4ncccn4)cc3)C2)c1 (centres unmarked)
Second: O=C(c1ccc(Cl)cc1)C1CCCN(Cc2ccc(Oc3ncccn3)cc2)C1 (centres unmarked)
The “hERG current change (%, negative = inhibition) at 10uM” value of the first is higher: -62.6% for the first, -72.9% for the second.

Compared with `CC(C)Oc1cccc(C(=O)C2CCCN(Cc3ccc4nonc4c3)C2)c1` (centres unmarked), `CC(C)Oc1cccc(C(=O)C2CCCN(Cc3cnn(C(C)C)c3)C2)c1` (centres unmarked) is lower in “hERG current change (%, negative = inhibition) at 10uM” value: -1.53% for the first, -36.3% for the second.

Going from `COc1c(C)cc(C(=O)C2CCCN(Cc3ccccn3)C2)cc1C` (centres unmarked) to `COc1c(C)cc(C(=O)C2CCCN(Cc3cccc(O)c3)C2)cc1C` (centres unmarked), the “hERG current change (%, negative = inhibition) at 10uM” value falls from -16.5% to -23.9%.

First: COc1c(C)cc(C(=O)C2CCCN(Cc3ccc(Oc4ncccn4)cc3)C2)cc1C (centres unmarked)
Second: COc1cccc(C(=O)N2CCC(CCC(=O)Nc3cccc(C)c3)CC2)c1
The “hERG current change (%, negative = inhibition) at 10uM” value of the first is lower: -68.9% for the first, -28.6% for the second.

First: COc1cccc(-n2cc3c(=O)n(C)c(=O)n(C)c3c2)c1
Second: COc1ccc(OC)c(S(=O)(=O)Nc2cccc(-c3ccc4nncn4n3)c2)c1
The “hERG current change (%, negative = inhibition) at 10uM” value of the first is lower: -3.89% for the first, 18.7% for the second.

First: O=C(Nc1ccccc1Br)C(=O)N1CCCC1
Second: O=C(N/C(=C\c1ccc(Br)cc1)C(=O)N1CCOCC1)c1ccco1
The “hERG current change (%, negative = inhibition) at 10uM” value of the first is higher: 3.44% for the first, -41% for the second.

Going from `CCCC(C)NC(=O)Cc1ccccc1[N+](=O)[O-]` (centres unmarked) to `CCCC(C)NC(=O)C1CCN(S(=O)(=O)c2ccccc2)CC1` (centres unmarked), the “hERG current change (%, negative = inhibition) at 10uM” value falls from 2.52% to -12%.

Going from `CC(C)(C)C(=O)OCc1nc(-c2ccc3c(c2)OCCO3)cs1` to `CC(C)(C)NCc1cc(Cl)ccc1OCc1ccccc1F.Cl`, the “hERG current change (%, negative = inhibition) at 10uM” value falls from 10.8% to -43.3%.

Compared with `CCOc1ccc(Cl)cc1CNCCc1ccc(F)cc1.Cl`, `CCN(CC)CCNCc1cc(Cl)ccc1OCc1ccccc1F.Cl` is lower in “hERG current change (%, negative = inhibition) at 10uM” value: -48% for the first, -72.8% for the second.

Compared with `CCOc1ccc(Cl)cc1CNCCNCCO.Cl`, `CCNCc1ccc(OCc2ccccc2F)c(OC)c1.Cl` is lower in “hERG current change (%, negative = inhibition) at 10uM” value: 24.3% for the first, -11% for the second.

First: Cc1ccc2c(c1)C(c1ccccc1)N(C(=O)c1ccc(S(=O)(=O)N3CCOCC3)cc1)CC(=O)N2 (centres unmarked)
Second: Cc1ccc(S(=O)(=O)CCc2nc3ccccc3[nH]2)cc1
The “hERG current change (%, negative = inhibition) at 10uM” value of the first is lower: -19.1% for the first, -17.6% for the second.

Going from `COc1cc([N+](=O)[O-])ccc1NC(=O)C[n+]1ccccc1C.[Cl-]` to `COc1ccc(/C(N)=N/OC(=O)c2ccc(C)c([N+](=O)[O-])c2)cc1`, the “hERG current change (%, negative = inhibition) at 10uM” value falls from 11% to -6.61%.

Compared with `N#Cc1c(-c2ccccc2)cc(-c2ccccc2)nc1SCCC(=O)O`, `COc1ccc(CCNCC(O)c2ccccc2)cc1.O=C(O)C(=O)O` (centres unmarked) is lower in “hERG current change (%, negative = inhibition) at 10uM” value: 18.4% for the first, -11.4% for the second.

Compared with `O=C(N/C(=C/c1ccc(Br)cc1)C(=O)N1CCOCC1)c1ccc(Br)o1`, `O=C(N/C(=C\c1ccc(Br)cc1)C(=O)N1CCOCC1)c1ccc(Br)o1` is higher in “hERG current change (%, negative = inhibition) at 10uM” value: -70.2% for the first, -67.1% for the second.

Compared with `O=C(N/C(=C/c1ccc(Br)cc1)C(=O)N1CCOCC1)c1ccco1`, `O=C(N/C(=C/c1ccc(Br)cc1)C(=O)N1CCOCC1)c1cccs1` is higher in “hERG current change (%, negative = inhibition) at 10uM” value: -24.1% for the first, -5.65% for the second.

Compared with `COc1cccc(NC(=O)CCC2CCN(C(=O)c3ccc(C(C)=O)s3)CC2)c1`, `COc1cccc(NC(=O)CCC2CCN(C(=O)c3cccc(NC(C)=O)c3)CC2)c1` is higher in “hERG current change (%, negative = inhibition) at 10uM” value: -36.9% for the first, -28.4% for the second.

Going from `COCc1ccc(C(=O)N2CCC(CCC(=O)Nc3cccc(C)c3)CC2)s1` to `Cc1cccc(NC(=O)CCC2CCN(C(=O)c3ccc(C)s3)CC2)c1`, the “hERG current change (%, negative = inhibition) at 10uM” value falls from -15.1% to -65.5%.

Going from `O=[N+]([O-])c1ccc(-c2nc(NCC3CCCO3)c3ccccc3n2)cc1` (centres unmarked) to `Cc1ccc(C(OCC(O)CNC(CO)C(O)c2ccc([N+](=O)[O-])cc2)c2ccccc2)cc1` (centres unmarked), the “hERG current change (%, negative = inhibition) at 10uM” value falls from 12.3% to -22.4%.

Compared with `O=C(Cc1ccsc1)N1CCN(S(=O)(=O)c2cc(C(F)(F)F)cc(C(F)(F)F)c2)CC1`, `COc1ccccc1COCC(O)CNCCc1ccc(C(F)(F)F)cc1.O=C(O)C(=O)O` (centres unmarked) is lower in “hERG current change (%, negative = inhibition) at 10uM” value: 1.69% for the first, -56.5% for the second.

Compared with `CN1C(=O)C(CC(=O)Nc2ccc(F)cc2)N(NC(=O)c2cccc(F)c2)C1=S` (centres unmarked), `CC(=O)Nc1ccc2nc(CN3CCC(CO)(CCc4ccccc4)CC3)ccc2c1` is lower in “hERG current change (%, negative = inhibition) at 10uM” value: -3.79% for the first, -68.2% for the second.

First: CC(=O)Nc1ccc2nc(CN3CCN(CC=C(C)C)C(CCO)C3)ccc2c1 (centres unmarked)
Second: CC(=O)Nc1ccc2nc(CN3CCN(CC(C)C)C(CCO)C3)ccc2c1 (centres unmarked)
The “hERG current change (%, negative = inhibition) at 10uM” value of the first is lower: 11.5% for the first, 17% for the second.

Compared with `CCOC(=O)C1(Cc2ccccc2)CCN(Cc2ccon2)CC1`, `CCCCc1n[nH]c2c1/C(=N/O)CC(c1ccccc1)C2` (centres unmarked) is higher in “hERG current change (%, negative = inhibition) at 10uM” value: 0.71% for the first, 8.46% for the second.

Compared with `COc1ccc(C(=O)Nc2nc3c(s2)CCCC3)cc1S(=O)(=O)N1CCCc2ccccc21`, `OC(CNCCc1ccc(C(F)(F)F)cc1)COc1cccc2ccccc12` (centres unmarked) is lower in “hERG current change (%, negative = inhibition) at 10uM” value: -2.36% for the first, -36.5% for the second.

First: O=C(O)C(=O)O.OC(CNCCc1ccc(C(F)(F)F)cc1)COC(c1ccccc1)c1ccccc1 (centres unmarked)
Second: COc1ccc(C(OCC(O)CNCCc2ccccc2)c2ccc(OC)cc2)cc1.O=C(O)C(=O)O (centres unmarked)
The “hERG current change (%, negative = inhibition) at 10uM” value of the first is higher: -34.7% for the first, -63.7% for the second.

Going from `COc1ccc(C(OCC(O)CNC(C)c2ccccc2)c2ccc(OC)cc2)cc1` (centres unmarked) to `Cc1ccc(C(OCC(O)CNC(C)c2ccccc2)c2ccccc2)cc1` (centres unmarked), the “hERG current change (%, negative = inhibition) at 10uM” value falls from -52.4% to -58.2%.
